Test results taken from PubChem BioAssay (EPA / NIEHS).
Records with an inconclusive call do not appear. Calls of active or inactive are those of the source. How the source made its calls, unless noted: active means hit-call score of the fitted dose curve at least 0.9, where 1 is the maximum; inactive means score below 0.9.

What was measured:
[1] = ATG_GAL4_TRANS: Attagene TRANS-FACTORIAL HepG2 Assay for GAL4 (Internal Marker) (AID 2282976; active means hit-call score of the fitted dose curve at least 0.9, where 1 is the maximum); settings: HepG2 Attagene TRANS GAL4 internal marker reporter
Summary of the method: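 RT-PCR/capillary electrophoresis readout of reporter mRNA. HepG2, transient MRTU transfection (GAL4-UAS reporters), 24 h compound exposure. Background-control endpoint, positive direction vs DMSO baseline.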

[2] = target: Estrogen-related receptor gamma (Homo sapiens) (UniProt P62508); experiment: ATG_ERRg_TRANS: Attagene TRANS-FACTORIAL HepG2 Assay for human Estrogen-Related Receptor gamma (ERRg) (AID 2282977; active means hit-call score of the fitted dose curve at least 0.9, where 1 is the maximum;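 further: hits increase reporter signal over DMSO so potencies reflect activators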); settings: HepG2 Attagene TRANS reporter, ERRg transactivation
Estrogen-related receptor gamma (Homo sapiens), sequence (P62508 whole entry, looked up, the tested form may be a part): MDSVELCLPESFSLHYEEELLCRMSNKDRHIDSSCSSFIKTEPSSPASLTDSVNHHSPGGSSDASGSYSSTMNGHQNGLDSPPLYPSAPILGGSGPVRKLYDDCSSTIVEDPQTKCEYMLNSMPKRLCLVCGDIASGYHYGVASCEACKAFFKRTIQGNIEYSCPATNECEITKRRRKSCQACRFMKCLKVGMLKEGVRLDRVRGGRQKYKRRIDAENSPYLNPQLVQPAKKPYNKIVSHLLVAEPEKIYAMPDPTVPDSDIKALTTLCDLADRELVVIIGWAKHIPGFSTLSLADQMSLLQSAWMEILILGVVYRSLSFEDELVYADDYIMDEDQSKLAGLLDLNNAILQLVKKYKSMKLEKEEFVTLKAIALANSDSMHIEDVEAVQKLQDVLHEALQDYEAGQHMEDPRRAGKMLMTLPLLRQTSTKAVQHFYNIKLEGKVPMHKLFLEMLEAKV
Summary of the method: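 Transient HepG2 transfectants, 24 h compound exposure, GAL4-UAS reporter mRNA by RT-PCR/6-FAM labelling/capillary electrophoresis; positive direction vs DMSO.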

[3] = target: Glucocorticoid receptor (Homo sapiens) (UniProt P04150); experiment: ATG_GR_TRANS: Attagene TRANS-FACTORIAL HepG2 Assay for human Glucocorticoid Receptor (GR) (AID 2282978; active means hit-call score of the fitted dose curve at least 0.9, where 1 is the maximum;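 further: activators score as hits since higher reporter transcript over DMSO is fitted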); settings: HepG2 Attagene TRANS GR reporter, mRNA transcription
Glucocorticoid receptor (Homo sapiens), sequence (P04150 whole entry, looked up): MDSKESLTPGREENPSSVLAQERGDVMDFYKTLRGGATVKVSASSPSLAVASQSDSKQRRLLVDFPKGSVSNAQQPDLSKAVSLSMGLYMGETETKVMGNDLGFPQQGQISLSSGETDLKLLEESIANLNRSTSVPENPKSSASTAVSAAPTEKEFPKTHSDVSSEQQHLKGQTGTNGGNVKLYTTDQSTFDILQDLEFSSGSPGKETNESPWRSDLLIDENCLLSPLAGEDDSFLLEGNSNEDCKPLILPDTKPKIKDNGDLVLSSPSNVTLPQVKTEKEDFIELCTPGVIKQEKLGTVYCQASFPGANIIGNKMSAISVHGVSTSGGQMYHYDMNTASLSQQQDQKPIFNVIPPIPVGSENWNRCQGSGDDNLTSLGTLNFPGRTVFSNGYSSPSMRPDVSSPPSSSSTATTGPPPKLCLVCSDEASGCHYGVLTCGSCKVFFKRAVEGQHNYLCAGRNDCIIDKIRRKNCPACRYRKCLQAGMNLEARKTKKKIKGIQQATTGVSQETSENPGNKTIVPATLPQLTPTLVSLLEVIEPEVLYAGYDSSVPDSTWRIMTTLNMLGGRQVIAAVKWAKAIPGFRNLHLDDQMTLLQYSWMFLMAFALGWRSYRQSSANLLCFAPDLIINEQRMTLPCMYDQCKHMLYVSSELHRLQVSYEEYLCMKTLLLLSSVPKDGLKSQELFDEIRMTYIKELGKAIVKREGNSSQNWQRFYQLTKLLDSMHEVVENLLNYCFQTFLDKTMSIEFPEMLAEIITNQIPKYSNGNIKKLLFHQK
Summary of the method: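 Multiplexed TRANS reporter system, HepG2; 24 h exposure; RNA → oligo(dT) RT → reporter-specific PCR → 6-FAM primer extension → HpaI cut → CE fluorescence. Gain-of-signal vs DMSO.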

[4] = target: Bile acid receptor (Homo sapiens) (UniProt Q96RI1); experiment: ATG_FXR_TRANS: Attagene TRANS-FACTORIAL HepG2 Assay for Farnesoid X Receptor (FXR) (AID 2282979; active means hit-call score of the fitted dose curve at least 0.9, where 1 is the maximum;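 further: hits raise reporter mRNA above DMSO so AC50 marks FXR activation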); settings: HepG2 Attagene TRANS FXR-GAL4 reporter transcription
Bile acid receptor (Homo sapiens), sequence (Q96RI1 whole entry, looked up, the tested form may be a part): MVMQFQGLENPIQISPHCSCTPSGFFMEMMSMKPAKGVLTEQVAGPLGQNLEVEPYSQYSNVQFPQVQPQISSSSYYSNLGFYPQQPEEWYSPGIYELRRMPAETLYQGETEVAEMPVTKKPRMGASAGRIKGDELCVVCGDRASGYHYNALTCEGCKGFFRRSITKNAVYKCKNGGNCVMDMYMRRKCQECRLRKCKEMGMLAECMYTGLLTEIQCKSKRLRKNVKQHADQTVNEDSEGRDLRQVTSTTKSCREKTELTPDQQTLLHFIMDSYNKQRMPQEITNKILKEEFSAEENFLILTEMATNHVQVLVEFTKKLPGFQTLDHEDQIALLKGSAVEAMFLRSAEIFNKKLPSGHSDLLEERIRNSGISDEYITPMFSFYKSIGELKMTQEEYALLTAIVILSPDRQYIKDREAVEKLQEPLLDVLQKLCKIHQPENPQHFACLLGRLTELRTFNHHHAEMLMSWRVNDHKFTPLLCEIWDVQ
Summary of the method: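 Read-out: fluorescent reporter transcripts quantified by capillary electrophoresis after RT-PCR of total RNA. Source cells were HepG2 transiently carrying chimeric NR-GAL4 plus GAL4-UAS reporter units, dosed 24 h. Activity fitted upward relative to DMSO baseline.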

[5] = ATG_M_06_TRANS: Attagene TRANS-FACTORIAL HepG2 Assay for M06 Transcription Factor (Internal Marker) (AID 2282983; active means hit-call score of the fitted dose curve at least 0.9, where 1 is the maximum); settings: HepG2 Attagene TRANS M06 internal marker reporter
Summary of the method: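 After a 24 h chemical treatment of transfected HepG2, RNA underwent DNase I treatment, reverse transcription and reporter-specific PCR; labelled, HpaI-digested products were sized by capillary electrophoresis. Signal increase relative to DMSO defined activity.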

[6] = target: Nuclear receptor subfamily 4 group A member 2 (Homo sapiens) (UniProt P43354); experiment: ATG_NURR1_TRANS: Attagene TRANS-FACTORIAL HepG2 Assay for human Nuclear Receptor Related Protein 1 (NURR1) (AID 2282985; active means hit-call score of the fitted dose curve at least 0.9, where 1 is the maximum); settings: HepG2 Attagene TRANS reporter, mRNA readout
Nuclear receptor subfamily 4 group A member 2 (Homo sapiens), sequence (P43354 whole entry, looked up, the tested form may be a part): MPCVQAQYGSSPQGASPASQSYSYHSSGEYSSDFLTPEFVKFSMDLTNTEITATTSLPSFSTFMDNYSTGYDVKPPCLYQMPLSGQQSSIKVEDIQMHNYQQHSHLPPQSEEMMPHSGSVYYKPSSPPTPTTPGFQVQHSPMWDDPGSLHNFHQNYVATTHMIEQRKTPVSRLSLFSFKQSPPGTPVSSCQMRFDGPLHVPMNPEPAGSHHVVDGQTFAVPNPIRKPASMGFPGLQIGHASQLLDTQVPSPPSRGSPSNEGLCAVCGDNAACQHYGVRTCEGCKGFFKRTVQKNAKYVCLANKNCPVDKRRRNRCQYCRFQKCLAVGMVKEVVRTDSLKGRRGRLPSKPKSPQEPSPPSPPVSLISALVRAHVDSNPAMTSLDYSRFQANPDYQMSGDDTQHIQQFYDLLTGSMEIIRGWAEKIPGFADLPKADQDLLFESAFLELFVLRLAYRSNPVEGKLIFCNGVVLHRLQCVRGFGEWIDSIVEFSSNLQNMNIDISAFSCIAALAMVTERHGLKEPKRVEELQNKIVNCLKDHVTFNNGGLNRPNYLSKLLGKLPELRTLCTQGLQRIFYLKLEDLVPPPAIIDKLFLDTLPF
Summary of the method: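 HepG2 cells transiently transfected with GAL4-UAS reporter units and chimeric NR-Gal4 constructs; chemical exposure 24 h. Reporter mRNA quantified by RT-PCR, fluorescent labelling and capillary electrophoresis; gain of signal fitted relative to DMSO baseline.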

[7] = target: Transcriptional activator Myb (Homo sapiens) (UniProt P10242); experiment: ATG_Myb_CIS: Attagene CIS-FACTORIAL HepG2 Assay for human Myeloblastosis (Myb) Proto-Oncogene Transcription Factor (AID 2282986); settings: HepG2 Attagene CIS-FACTORIAL Myb reporter transcription; actives raise or lower the signal
Transcriptional activator Myb (Homo sapiens), sequence (P10242 whole entry, looked up): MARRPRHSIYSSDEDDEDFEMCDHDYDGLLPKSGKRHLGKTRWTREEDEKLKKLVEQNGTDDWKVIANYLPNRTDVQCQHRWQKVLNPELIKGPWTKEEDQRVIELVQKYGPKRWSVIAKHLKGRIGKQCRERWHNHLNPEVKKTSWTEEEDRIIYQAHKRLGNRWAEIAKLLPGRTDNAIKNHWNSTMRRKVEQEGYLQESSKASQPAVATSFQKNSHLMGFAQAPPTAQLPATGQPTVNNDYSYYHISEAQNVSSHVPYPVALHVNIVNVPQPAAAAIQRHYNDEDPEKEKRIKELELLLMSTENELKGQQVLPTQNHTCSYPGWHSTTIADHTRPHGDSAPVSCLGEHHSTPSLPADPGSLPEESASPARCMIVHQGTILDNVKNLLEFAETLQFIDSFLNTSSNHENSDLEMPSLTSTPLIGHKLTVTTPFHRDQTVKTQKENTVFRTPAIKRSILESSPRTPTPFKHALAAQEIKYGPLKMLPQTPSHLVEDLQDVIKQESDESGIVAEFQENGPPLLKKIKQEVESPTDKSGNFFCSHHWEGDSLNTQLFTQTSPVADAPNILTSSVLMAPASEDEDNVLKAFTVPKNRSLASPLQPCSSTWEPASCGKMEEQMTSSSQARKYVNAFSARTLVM
Summary of the method: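 Endogenous transcription factor activity at a Myb-responsive cis element is reported in human liver HepG2 cells after 24 h chemical treatment. Reporter mRNA is detected by RT-PCR and capillary electrophoresis fluorescence, with DMSO as baseline.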

[8] = target: Nuclear respiratory factor 1 (Homo sapiens) (UniProt Q16656); experiment: ATG_NRF1_CIS: Attagene CIS-FACTORIAL HepG2 Assay for human Nuclear Respiratory Factor 1 (NRF1) Orphan Gene (AID 2282987); settings: HepG2 NRF1 cis-element reporter, Attagene multiplex; actives raise or lower the signal
Nuclear respiratory factor 1 (Homo sapiens), sequence (Q16656 whole entry, looked up): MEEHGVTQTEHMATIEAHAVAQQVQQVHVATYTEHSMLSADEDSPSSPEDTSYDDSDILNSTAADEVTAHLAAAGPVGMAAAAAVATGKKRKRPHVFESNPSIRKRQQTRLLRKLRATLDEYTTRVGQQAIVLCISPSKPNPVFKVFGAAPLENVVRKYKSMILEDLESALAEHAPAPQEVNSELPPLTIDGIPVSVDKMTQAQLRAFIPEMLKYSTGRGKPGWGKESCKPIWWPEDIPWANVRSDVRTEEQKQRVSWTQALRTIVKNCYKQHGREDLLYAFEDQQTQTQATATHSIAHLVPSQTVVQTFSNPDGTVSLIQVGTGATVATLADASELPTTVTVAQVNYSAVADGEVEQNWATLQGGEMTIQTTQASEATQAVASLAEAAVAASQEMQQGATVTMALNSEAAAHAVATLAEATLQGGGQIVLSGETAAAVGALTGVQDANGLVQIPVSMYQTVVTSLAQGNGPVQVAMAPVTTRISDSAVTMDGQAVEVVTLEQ
Summary of the method: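 Human hepatoma HepG2 cells carrying transfected promoter-regulated reporter units were incubated with test chemicals for 24 h. Reporter transcripts were measured by RT-PCR plus capillary electrophoresis, and endpoints derived by bidirectional fitting with DMSO as baseline.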

[9] = ATG_NFI_CIS: Attagene CIS-FACTORIAL HepG2 Assay for human Nuclear Factor I (NFI) (AID 2282989); settings: HepG2 cis-regulatory reporter, NFI response element transcription; actives raise or lower the signal
Summary of the method: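 Cells: human liver HepG2, transiently transfected with promoter-regulated reporter transcription units. Exposure 24 h. Detection: fluorescent RT-PCR products separated by capillary electrophoresis, normalised to DMSO negative control.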

[10] = target: Myc proto-oncogene protein (Homo sapiens) (UniProt P01106); experiment: ATG_Myc_CIS: Attagene CIS-FACTORIAL HepG2 Assay for human Myelocytomatosis (Myc) Proto-Oncogene Transcription Factor (AID 2282990); settings: HepG2, Attagene cis-reporter transcription factor activity; actives raise or lower the signal
Myc proto-oncogene protein (Homo sapiens), sequence (P01106 whole entry, looked up): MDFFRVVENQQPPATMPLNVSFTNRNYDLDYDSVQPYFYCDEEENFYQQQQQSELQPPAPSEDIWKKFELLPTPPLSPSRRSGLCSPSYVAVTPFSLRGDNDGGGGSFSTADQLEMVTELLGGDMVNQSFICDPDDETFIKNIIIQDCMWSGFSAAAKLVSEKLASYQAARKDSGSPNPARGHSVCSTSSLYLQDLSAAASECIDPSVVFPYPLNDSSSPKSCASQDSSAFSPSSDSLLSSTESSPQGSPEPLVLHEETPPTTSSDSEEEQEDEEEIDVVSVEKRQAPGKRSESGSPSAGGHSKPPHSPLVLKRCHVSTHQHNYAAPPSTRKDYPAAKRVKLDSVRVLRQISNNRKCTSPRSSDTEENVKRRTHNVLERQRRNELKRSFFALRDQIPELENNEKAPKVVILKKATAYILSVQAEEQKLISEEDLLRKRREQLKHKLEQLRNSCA
Summary of the method: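 HepG2 cells transiently transfected with multiple cis-promoter-driven reporter transcription units, so endogenous TF activity is read. After 24 h compound exposure, reporter mRNA was quantified by RT-PCR, 6-FAM labelling, HpaI digestion and capillary electrophoresis; bidirectional fit versus DMSO.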

[11] = ATG_NF_kB_CIS: Attagene CIS-FACTORIAL HepG2 Assay for human Nuclear Factor Kappa B (NF-kB) (AID 2282991); settings: HepG2 Attagene cis-factorial NF-kB reporter mRNA; actives raise or lower the signal
Summary of the method: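 Multiplexed cis-reporter assay in transiently transfected HepG2. 24 h treatment; RNA isolated, RT-PCR, labelled fragments resolved by CE. DMSO baseline.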

[12] = ATG_NRF2_ARE_CIS: Attagene CIS-FACTORIAL HepG2 Assay for human Nuclear Factor Erythroid 2 Related Factor 2 (NFR2) response to Antioxidant Response Elements (ARE) (AID 2282992); settings: HepG2 Attagene ARE/NRF2 reporter, transcription factor activity; actives raise or lower the signal;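 on AC50: reporter mRNA level measured by RT-PCR and capillary electrophoresis fluorescence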
Summary of the method: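 Cis-factorial assay: transfected HepG2 reporter library, 24 h dosing, mRNA readout via RT-PCR/CE; DMSO-referenced bidirectional analysis.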

[13] = ATG_Oct_MLP_CIS: Attagene CIS-FACTORIAL HepG2 Assay for human Octamer-Binding Transcription Factor (Oct) (AID 2282993); settings: HepG2 Attagene cis-factorial Oct reporter, mRNA; actives raise or lower the signal
Summary of the method: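 HepG2, transient MRTU transfection, cis promoter elements; 24 h dosing; RT-PCR/CE fluorescence read-out of reporter mRNA; fit both directions vs DMSO.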

[14] = BSK_3C_TissueFactor: BioMAP Diversity Plus: 3C Assay for Tissue Factor Biomarker Activity (AID 2282997); settings: BioMAP 3C HUVEC, tissue factor biomarker readout; actives raise or lower the signal
Summary of the method: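 Human vascular primary cells (umbilical vein endothelium) received test chemical; Tissue Factor was determined by ELISA at 24 h, and both gain and loss of signal versus DMSO were fitted.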

[15] = BSK_3C_uPAR: BioMAP Diversity Plus: 3C Assay for Urokinase-type plasminogen activator receptor (uPAR) Biomarker Activity (AID 2282998); settings: BioMAP 3C HUVEC, uPAR biomarker ELISA; actives raise or lower the signal
Summary of the method: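 A multiplexed primary-cell system built on human umbilical vein endothelium was used, with chemical present for 24 h before reading. Cell-surface uPAR was detected by ELISA; signal change in either direction counted against DMSO.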

[16] = ATG_M_32_TRANS: Attagene TRANS-FACTORIAL HepG2 Assay for M32 Transcription Factor (Internal Marker) (AID 2282984; active means hit-call score of the fitted dose curve at least 0.9, where 1 is the maximum;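 further: transcript level of a background control reporter unit measured by RT-PCR and capillary electrophoresis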); settings: HepG2 Attagene TRANS M32 internal marker reporter
Summary of the method: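 HepG2 cells transiently transfected with multiple GAL4-UAS reporter transcription units, dosed for 24 hours; reporter mRNA quantified by RT-PCR, 6-FAM primer extension, HpaI digestion and capillary electrophoresis. Gain-of-signal fitted versus DMSO baseline; internal background-control marker.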

[17] = target: Cellular tumor antigen p53 (Homo sapiens) (UniProt P04637); experiment: ATG_p53_CIS: Attagene CIS-FACTORIAL HepG2 Assay for human p53 Transcription Factor (AID 2282994); settings: HepG2 p53 cis-element reporter, Attagene mRNA; actives raise or lower the signal
Cellular tumor antigen p53 (Homo sapiens), sequence (P04637 whole entry, looked up): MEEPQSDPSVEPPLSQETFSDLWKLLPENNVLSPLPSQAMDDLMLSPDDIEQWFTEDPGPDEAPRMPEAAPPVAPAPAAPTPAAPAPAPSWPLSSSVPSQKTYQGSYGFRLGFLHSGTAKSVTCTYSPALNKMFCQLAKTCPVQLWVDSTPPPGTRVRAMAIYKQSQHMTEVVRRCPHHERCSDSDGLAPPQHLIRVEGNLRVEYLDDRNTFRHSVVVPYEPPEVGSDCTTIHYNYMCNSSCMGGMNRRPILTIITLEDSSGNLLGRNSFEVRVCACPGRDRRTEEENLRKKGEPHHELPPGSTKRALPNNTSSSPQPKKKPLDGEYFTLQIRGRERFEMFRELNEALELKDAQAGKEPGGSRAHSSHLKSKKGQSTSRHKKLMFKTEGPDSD
Summary of the method: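 Using HepG2 hepatoma cells carrying cis-acting multiplexed reporters, mRNA induction is detected after a 24 h exposure. Gain- and loss-of-signal responses are fitted relative to DMSO-treated cells.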

[18] = target: Oxysterols receptor LXR-alpha (Homo sapiens) (UniProt Q13133); experiment: ATG_LXRa_TRANS: Attagene TRANS-FACTORIAL HepG2 Assay for human Liver X Receptor alpha (LXRa) (AID 2282980; active means hit-call score of the fitted dose curve at least 0.9, where 1 is the maximum); settings: HepG2 Attagene TRANS reporter, LXRa transactivation
Oxysterols receptor LXR-alpha (Homo sapiens), sequence (Q13133 whole entry, looked up, the tested form may be a part): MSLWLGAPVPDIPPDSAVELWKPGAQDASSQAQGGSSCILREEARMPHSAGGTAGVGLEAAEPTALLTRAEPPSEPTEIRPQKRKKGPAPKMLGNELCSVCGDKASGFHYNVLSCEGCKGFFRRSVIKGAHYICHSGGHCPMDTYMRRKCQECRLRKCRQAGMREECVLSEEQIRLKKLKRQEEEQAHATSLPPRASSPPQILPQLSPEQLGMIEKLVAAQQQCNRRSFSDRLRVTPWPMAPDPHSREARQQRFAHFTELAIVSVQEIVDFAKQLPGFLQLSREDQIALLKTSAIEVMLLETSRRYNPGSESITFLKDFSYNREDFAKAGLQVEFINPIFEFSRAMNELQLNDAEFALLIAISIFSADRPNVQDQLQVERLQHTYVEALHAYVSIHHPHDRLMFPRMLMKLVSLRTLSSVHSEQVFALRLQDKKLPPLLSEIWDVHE
Summary of the method: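 Read-out: reporter transcript levels by RT-PCR plus capillary electrophoresis, fluorescence intensity. Transiently transfected HepG2, exogenous NR-GAL4 chimera, GAL4-UAS reporters; 24 h compound exposure. Activity = increase over DMSO negative control.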

[19] = target: Oxysterols receptor LXR-beta (Homo sapiens) (UniProt P55055); experiment: ATG_LXRb_TRANS: Attagene TRANS-FACTORIAL HepG2 Assay for human Liver X Receptor beta (LXRb) (AID 2282981; active means hit-call score of the fitted dose curve at least 0.9, where 1 is the maximum); settings: HepG2 Attagene TRANS GAL4-LXRb reporter, mRNA
Summary of the method: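 HepG2 cells transiently transfected with multiple reporter transcription units carrying chimeric NR-Gal4 proteins acting on GAL4-UAS reporters; compound exposure 24 h. Reporter mRNA quantified by RT-PCR, 6-FAM labelling, HpaI digestion and capillary electrophoresis; gain of signal versus DMSO.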

[20] = target: Hepatocyte nuclear factor 4-alpha (Homo sapiens) (UniProt P41235); experiment: ATG_HNF4a_TRANS: Attagene TRANS-FACTORIAL HepG2 Assay for human Hepatocyte Nuclear Factor 4 alpha (HNF4a) (AID 2282982; active means hit-call score of the fitted dose curve at least 0.9, where 1 is the maximum); settings: HepG2 HNF4a transactivation reporter, mRNA readout
Summary of the method: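 HepG2 cells transiently transfected with multiplexed GAL4-UAS reporter units responsive to chimeric NR-GAL4 proteins; compound exposure 24 h. Reporter mRNA quantified by RT-PCR, 6-FAM labelling, HpaI digestion and capillary electrophoresis; gain of signal versus DMSO baseline.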

Measured: AC50

Cc1ccc(N)cc1N
not listed: [16] | [17] | [18] | [19] | [20]
inactive: all other assays above

N#Cc1ccc(O)cc1
not listed: [2] | [14] | [15] | [18] | [19] | [20]
inactive: all other assays above

CCC(C)(C)c1ccc(O)cc1
active: [7] 46.1 µM | [12] 33.4 µM
not listed: [3] | [16] | [18] | [19] | [20]
inactive: all other assays above

Cc1ccc(C(=O)Cl)cc1
not listed: [4] | [6] | [14] | [15] | [17] | [19] | [20]
inactive: all other assays above

NC(=O)C(F)(F)C(F)(F)F
not listed: [6] | [16] | [17] | [18] | [19] | [20]
inactive: all other assays above

ClC(Cl)c1ccccc1
not listed: [4] | [5] | [6] | [17] | [19] | [20]
inactive: all other assays above

c1ccc2c(c1)Nc1ccccc1S2
active: [12] 20.6 µM
not listed: [3] | [4] | [6] | [11] | [20]
inactive: all other assays above

C/C(=N\NC(=O)Nc1cc(F)cc(F)c1)c1ncccc1C(=O)O
not listed: [2] | [14] | [15] | [19]
inactive: all other assays above

Nc1ccc([N+](=O)[O-])cc1Cl
not listed: [2] | [5] | [6] | [19] | [20]
inactive: all other assays above
